From PubChem BioAssay AID456 (Sanford-Burnham Center for Chemical Genomics, 2006) come the findings set out here.

SMILES strings stand for the structures. Screen size: about 10,000 compounds; about 25 (0.2%) were called active.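 Rule for the calls: active = top tenth filtered wells with inhibition above zero that passed visual or statistical confirmation; inactive = the rest, including hits rejected on review.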 Shown is part of a subset that was picked to be rich in actives. Measured potencies and affinities stand elsewhere.

The test can be described thus: inhibitors of TNFa-induced VCAM-1 surface display, imaging, high-content imaging, pooled HUVEC, TNFa stimulus (AID 456).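 For inhibition: VCAM-1 immunofluorescence minus red nonspecific channel after plate median normalization.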 Particulars: HUVEC TNFa-induced VCAM-1 surface expression, immunofluorescence imaging;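 compounds screened at 5 µM final in the well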.
For the molecule `Cc1ccccc1-c1nc(CN2CCC(C(=O)N3CCC(C(N)=O)CC3)CC2)c(C)o1`, the inhibition result is “inactive”.

Turning to `CCOc1ccc(Nc2nc(Cc3nnc(SCC(N)=O)o3)cs2)cc1`, the inhibition entry was “inactive”.

In the case of `COc1cc(NS(=O)(=O)N2CCCC2)cc(OC)c1OC`, the inhibition entry was “inactive”.

`CCOC(=O)c1sc(NS(=O)(=O)c2ccc(NC(C)=O)cc2)nc1C`: the inhibition result was “inactive”.

Regarding `Cc1cc(C)nc(SC2=CS(=O)(=O)c3ccccc32)n1`, the inhibition was 99.6% (inactive).

As to `Cc1csc(NC(=O)CCCSc2nc3ccccc3s2)n1`, the inhibition result was “inactive”.

In the case of `O=C(NCCC1=CCCCC1)C1CC(=O)N(C2CCCCCC2)C1` (configuration not stated), the inhibition entry is “inactive”.

Regarding `COc1ccccc1N1CCN(C(=O)C(Cc2ccccc2)NC(=O)C2CCCCC2)CC1` (configuration not stated), the inhibition result is “inactive”.

For the molecule `CSc1ncc(Cl)c(C(=O)Nc2ccc(S(=O)(=O)N3CCOCC3)cc2)n1`, the inhibition result was “inactive”.

`O=C(NCCN1CCOCC1)c1csc2c1CCCC2`: the inhibition result is “inactive”.

In the case of `O=C(/C=C1\NC2(CCCC2)Cc2ccccc21)N1CCOCC1`, the inhibition result is “inactive”.

As to `COc1cc2c(cc1OC)C(c1cccnc1)CC(=O)N2` (configuration not stated), the inhibition entry is “inactive”.

For the molecule `O=C1c2oc3ccccc3c(=O)c2C(c2ccccn2)N1Cc1ccccc1` (configuration not stated), the inhibition entry is “inactive”.

For `CCn1c(CSc2nc(C)cc(C)n2)nnc1SCC(=O)Nc1ccccc1`, the inhibition result was “inactive”.

On to `Cc1nnc(NC(=O)c2ccccc2F)s1`, for which the inhibition entry was “inactive”.

For the molecule `CNCCCN1c2ccccc2CCc2ccccc21`, the inhibition entry was “inactive”.

With `CCOC(=O)c1sc(Nc2nc3c(OC)cccc3s2)nc1C`, the inhibition result was “inactive”.

Consider `Cc1cc2ncn(C(=O)c3c(-c4ccccc4)noc3C)c2cc1C`, for which the inhibition result was “inactive”.

Turning to `Cc1ccc(N2CCN(C(=S)c3ccc(N(C)C)cc3)CC2)cc1`, the inhibition result is “inactive”.

On to `O=C(CSc1nc2ccsc2c(=O)n1NC(=O)c1ccccc1)Nc1nccs1`, for which the inhibition entry is “inactive”.

Turning to `Nc1cc(N)cc(-c2nc3ccccc3o2)c1`, the inhibition result was “inactive”.

With `Cc1ccc(NC(=O)CCC(=O)O)cc1F`, the inhibition result was “inactive”.

Take `Cc1cn2c(-c3ccncc3)nnc2s1`: the inhibition result is “inactive”.

Regarding `CCOC(=O)Cc1nnc(NC(=O)c2ccccc2OCC)s1`, the inhibition result is “inactive”.

Regarding `CS(=O)(=O)N1CCN(c2ccccc2NC(=O)c2cccs2)CC1`, the inhibition result is “inactive”.

For the molecule `O=S1(=O)C=C(Sc2nnc(-c3ccccc3)o2)c2ccccc21`, the inhibition entry is “inactive”.

Consider `Cc1ccc2cc(C(c3nnnn3C3CCCC3)N3CCN(c4ccc(F)cc4)CC3)c(=O)[nH]c2c1` (configuration not stated), for which the inhibition result is “inactive”.

On to `O=C(Nc1ccc(N2CCOCC2)c(F)c1)c1ccncc1`, for which the inhibition result was “inactive”.

As to `COc1ccc(C)cc1-n1c(N)c(C#N)c(C#N)c1-c1ccc(OC)c(OC)c1OC`, the inhibition is 77% (active).

With `Cc1cccc(N2CCN(C(=O)CCn3c(=S)[nH]c4cc5c(cc4c3=O)OCO5)CC2C)c1` (configuration not stated), the inhibition result is “inactive”.

For the molecule `Cc1ccnc2c(N3C(=O)C4C5C=CC(C5)C4(C)C3=O)cccc12` (configuration not stated), the inhibition result was “inactive”.

In the case of `O=c1[nH]c(NCc2ccccc2)nc2c1CCCC2`, the inhibition result was “inactive”.

For the molecule `Cc1ccccc1-c1nc2ccccc2c(=O)n1C1CCS(=O)(=O)C1` (configuration not stated), the inhibition entry was “inactive”.

`COc1ccccc1C(=O)Nc1ccc(S(=O)(=O)N2CCCC2)cc1`: the inhibition entry is “inactive”.

Consider `Cc1cc(C)n(C(=O)C23CC4CC(CC(C4)C2)C3)n1`, for which the inhibition result was “inactive”.

As to `COc1ccc(NC(=O)c2cc(C(C)C)on2)c(OC)c1`, the inhibition entry was “inactive”.

`CCOC(=O)c1sc(N)c(C(=O)OCC)c1COC(=O)C1CC(=O)N(Cc2ccco2)C1` (configuration not stated): the inhibition entry is “inactive”.

`COc1ccc(OC)c(NC(=O)CS(=O)(=O)c2ccccc2)c1`: the inhibition entry was “inactive”.

Take `CC1=C(C(=O)OC2CCCCC2)C(c2ccc(C)o2)C2=C(CC(C)(C)CC2=O)N1` (configuration not stated): the inhibition entry is “inactive”.

On to `Nc1nc(CN2CCOCC2)cs1`, for which the inhibition result is “inactive”.

Regarding `CCC(c1c(C)n(C)n(-c2ccccc2)c1=O)c1c(C)n(C)n(-c2ccccc2)c1=O`, the inhibition result was “inactive”.

For the molecule `CN(C)S(=O)(=O)c1ccc(C(=O)Nc2ccccc2C(=O)O)cc1`, the inhibition result was “inactive”.

For `COc1ccc(C(N)=O)cc1N`, the inhibition result is “inactive”.

`c1ccc(Cn2ncc3c2ncn2c(-c4ccncc4)nnc32)cc1`: the inhibition result is “inactive”.

As for `CCn1c(-c2cc(Br)ccc2O)n[nH]c1=S`, the inhibition entry is “inactive”.

As to `CCOc1ccc(-c2cc(C(=O)N3CCN(c4ccccn4)CC3)c3ccccc3n2)cc1`, the inhibition entry was “inactive”.

In the case of `COc1ccc(N2C(=O)CCC(C(=O)N3CCCCC3)C2c2ccc(OC)c(OC)c2)cc1` (configuration not stated), the inhibition result was “inactive”.
